Test results: the supplement of paper PMC11732987, “Enantioselective OTUD7B fragment discovery through chemoproteomics screening and high-throughput optimisation” (Communications Chemistry, 2025)

What was measured:
Test in all cases: log2 ratio of Biotin-Ahx-Ub-VS probe labelling (fragment/DMSO); higher = less target engagement (more negative = stronger competition), active = hit call of the paper (q ≤ 0.05, log2 ratio ≤ -1)
Conditions in all cases: compound concentration: 200 uM; treatment time: 3 h
[1] = target: T1, OTUD6B (UniProt Q8N6M0)
T1 sequence (whole entry): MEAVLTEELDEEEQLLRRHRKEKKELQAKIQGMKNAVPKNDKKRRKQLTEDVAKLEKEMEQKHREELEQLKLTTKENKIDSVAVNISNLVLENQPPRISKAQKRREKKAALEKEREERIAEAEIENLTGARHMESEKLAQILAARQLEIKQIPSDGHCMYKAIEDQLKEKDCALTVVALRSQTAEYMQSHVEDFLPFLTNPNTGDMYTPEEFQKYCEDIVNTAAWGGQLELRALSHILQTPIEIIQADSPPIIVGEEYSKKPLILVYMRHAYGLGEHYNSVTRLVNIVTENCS
Method in brief: (§1)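 Lysate from HEK293T cells, 495 µg per sample in Tris/CHAPS/IGEPAL buffer with protease inhibitors, was treated for 3 h in triplicate with fragment at 200 µM or vehicle. Biotin-Ahx-Ub-VS was next added at 0.5 µM final for 1 h. The labelled DUBs were enriched with NeutrAvidin, digested with LysC and trypsin, and run by diaPASEF LC-MS/MS, with values given as average log2 fragment/vehicle ratios by unpaired t-test on global-median-normalised Spectronaut quantities of proteins with ≥2 unique peptides.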

[2] = target: T2, OTUD7B (UniProt Q6GQQ9)
T2 sequence (whole entry): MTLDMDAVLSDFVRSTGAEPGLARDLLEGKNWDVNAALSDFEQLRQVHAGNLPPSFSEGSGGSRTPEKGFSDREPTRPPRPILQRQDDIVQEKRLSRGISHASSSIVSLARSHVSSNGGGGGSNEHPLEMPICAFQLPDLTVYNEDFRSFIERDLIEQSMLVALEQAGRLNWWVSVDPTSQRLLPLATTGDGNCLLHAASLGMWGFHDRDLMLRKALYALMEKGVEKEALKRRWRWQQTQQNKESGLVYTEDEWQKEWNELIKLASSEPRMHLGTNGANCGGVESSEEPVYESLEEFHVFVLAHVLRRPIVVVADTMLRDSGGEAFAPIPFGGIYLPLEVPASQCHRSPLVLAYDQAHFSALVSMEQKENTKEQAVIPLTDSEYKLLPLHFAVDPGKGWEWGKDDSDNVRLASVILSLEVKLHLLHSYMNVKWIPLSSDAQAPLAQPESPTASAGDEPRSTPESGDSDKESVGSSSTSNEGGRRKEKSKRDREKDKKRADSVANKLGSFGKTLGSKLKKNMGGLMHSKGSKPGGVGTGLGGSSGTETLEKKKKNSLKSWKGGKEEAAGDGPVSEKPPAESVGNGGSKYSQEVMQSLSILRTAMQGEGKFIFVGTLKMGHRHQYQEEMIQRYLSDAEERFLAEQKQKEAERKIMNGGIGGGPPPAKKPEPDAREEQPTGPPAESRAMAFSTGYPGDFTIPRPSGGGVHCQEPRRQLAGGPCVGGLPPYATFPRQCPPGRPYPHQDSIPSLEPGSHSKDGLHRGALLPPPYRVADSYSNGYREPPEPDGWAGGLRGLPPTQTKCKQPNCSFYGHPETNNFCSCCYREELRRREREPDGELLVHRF
Method in brief: as §1

[3] = target: PRPF8 (UniProt Q6P2Q9)
Method in brief: as §1

[4] = target: T3, PSMD7 (UniProt P51665)
T3 sequence (whole entry): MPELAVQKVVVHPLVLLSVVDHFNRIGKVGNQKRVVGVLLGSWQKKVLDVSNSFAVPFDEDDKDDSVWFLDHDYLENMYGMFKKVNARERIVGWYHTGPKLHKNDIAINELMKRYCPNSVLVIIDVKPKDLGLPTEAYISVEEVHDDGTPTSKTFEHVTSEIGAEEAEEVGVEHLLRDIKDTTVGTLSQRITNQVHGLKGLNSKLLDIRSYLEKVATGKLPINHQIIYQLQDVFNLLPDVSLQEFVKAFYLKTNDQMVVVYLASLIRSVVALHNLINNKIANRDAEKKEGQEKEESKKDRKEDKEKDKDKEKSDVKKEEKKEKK
Method in brief: as §1

[5] = target: UCHL1 (UniProt P09936)
UCHL1, sequence (P09936 whole entry, looked up): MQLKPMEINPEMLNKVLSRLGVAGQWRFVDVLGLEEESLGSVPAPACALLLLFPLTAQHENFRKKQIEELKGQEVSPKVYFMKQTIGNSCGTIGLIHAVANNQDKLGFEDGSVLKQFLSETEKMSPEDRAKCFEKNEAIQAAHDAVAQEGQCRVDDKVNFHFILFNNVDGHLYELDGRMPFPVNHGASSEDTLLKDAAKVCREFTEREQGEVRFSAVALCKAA
Method in brief: as §1

[6] = target: T4, UCHL3 (UniProt P15374)
T4 sequence (whole entry): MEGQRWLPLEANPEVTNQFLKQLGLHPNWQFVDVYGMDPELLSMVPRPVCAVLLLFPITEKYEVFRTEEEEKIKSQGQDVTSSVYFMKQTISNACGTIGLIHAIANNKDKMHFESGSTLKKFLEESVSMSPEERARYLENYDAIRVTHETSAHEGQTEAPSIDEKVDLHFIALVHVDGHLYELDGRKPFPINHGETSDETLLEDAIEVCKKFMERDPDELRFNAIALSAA
Method in brief: as §1

[7] = target: T5, UCHL5 (UniProt Q9Y5K5)
T5 sequence (whole entry): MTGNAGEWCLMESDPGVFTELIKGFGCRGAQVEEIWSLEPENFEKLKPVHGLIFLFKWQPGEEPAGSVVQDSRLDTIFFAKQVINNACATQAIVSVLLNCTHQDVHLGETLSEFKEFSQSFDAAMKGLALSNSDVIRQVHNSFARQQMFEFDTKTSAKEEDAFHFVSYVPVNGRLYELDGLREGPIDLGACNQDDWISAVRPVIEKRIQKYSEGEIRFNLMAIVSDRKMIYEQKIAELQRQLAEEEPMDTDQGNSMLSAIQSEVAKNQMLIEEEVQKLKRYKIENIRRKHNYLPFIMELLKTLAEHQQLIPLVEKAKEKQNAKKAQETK
Method in brief: as §1

[8] = target: USP10 (UniProt Q14694)
USP10, sequence (Q14694 whole entry): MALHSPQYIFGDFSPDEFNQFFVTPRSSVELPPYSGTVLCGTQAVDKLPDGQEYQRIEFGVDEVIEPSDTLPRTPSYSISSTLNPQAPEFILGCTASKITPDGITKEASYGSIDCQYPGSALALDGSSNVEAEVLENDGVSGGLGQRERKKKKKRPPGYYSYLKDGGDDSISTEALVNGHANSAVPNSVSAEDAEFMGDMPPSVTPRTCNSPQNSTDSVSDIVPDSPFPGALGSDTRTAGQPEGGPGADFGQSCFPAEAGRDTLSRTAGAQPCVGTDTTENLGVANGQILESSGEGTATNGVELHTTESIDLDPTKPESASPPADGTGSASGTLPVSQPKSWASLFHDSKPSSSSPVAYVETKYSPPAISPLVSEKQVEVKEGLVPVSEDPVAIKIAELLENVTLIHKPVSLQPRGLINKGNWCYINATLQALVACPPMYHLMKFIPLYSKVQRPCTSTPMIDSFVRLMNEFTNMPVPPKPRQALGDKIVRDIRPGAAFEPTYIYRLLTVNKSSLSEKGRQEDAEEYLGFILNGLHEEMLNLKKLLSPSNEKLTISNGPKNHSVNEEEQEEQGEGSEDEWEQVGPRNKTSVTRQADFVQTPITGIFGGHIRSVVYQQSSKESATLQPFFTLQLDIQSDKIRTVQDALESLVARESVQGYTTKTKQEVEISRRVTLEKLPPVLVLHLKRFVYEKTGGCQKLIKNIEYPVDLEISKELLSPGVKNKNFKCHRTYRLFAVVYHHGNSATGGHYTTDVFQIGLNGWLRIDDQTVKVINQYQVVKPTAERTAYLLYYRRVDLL
Method in brief: as §1

[9] = target: T6, USP15 (UniProt Q9Y4E8)
T6 sequence (whole entry): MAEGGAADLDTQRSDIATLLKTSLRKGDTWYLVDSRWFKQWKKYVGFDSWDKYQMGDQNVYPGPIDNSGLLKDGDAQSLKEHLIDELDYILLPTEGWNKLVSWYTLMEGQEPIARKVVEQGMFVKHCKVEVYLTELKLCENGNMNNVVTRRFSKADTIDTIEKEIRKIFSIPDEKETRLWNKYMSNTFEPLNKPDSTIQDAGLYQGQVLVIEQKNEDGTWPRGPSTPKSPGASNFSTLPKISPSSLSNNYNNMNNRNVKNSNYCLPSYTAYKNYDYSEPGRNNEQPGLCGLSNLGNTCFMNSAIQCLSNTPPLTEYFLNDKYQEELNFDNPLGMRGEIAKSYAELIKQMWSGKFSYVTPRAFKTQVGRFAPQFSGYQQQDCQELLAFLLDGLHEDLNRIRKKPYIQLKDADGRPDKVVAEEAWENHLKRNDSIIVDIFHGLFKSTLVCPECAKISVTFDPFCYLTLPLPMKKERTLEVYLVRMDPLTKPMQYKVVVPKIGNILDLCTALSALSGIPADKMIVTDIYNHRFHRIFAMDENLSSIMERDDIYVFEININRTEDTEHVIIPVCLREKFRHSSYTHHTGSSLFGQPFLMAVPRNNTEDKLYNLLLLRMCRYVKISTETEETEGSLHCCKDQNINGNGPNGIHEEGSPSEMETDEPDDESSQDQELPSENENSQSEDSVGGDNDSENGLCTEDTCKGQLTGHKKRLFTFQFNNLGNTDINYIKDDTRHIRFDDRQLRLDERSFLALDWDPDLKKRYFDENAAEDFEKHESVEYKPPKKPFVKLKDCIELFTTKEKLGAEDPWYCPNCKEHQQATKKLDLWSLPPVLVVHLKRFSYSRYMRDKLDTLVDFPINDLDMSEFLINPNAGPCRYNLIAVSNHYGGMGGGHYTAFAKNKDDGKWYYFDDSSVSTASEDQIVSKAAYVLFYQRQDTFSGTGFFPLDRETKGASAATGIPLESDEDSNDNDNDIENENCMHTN
Method in brief: as §1

[10] = target: USP16 (UniProt Q9Y5T5)
USP16, sequence (Q9Y5T5 whole entry, looked up): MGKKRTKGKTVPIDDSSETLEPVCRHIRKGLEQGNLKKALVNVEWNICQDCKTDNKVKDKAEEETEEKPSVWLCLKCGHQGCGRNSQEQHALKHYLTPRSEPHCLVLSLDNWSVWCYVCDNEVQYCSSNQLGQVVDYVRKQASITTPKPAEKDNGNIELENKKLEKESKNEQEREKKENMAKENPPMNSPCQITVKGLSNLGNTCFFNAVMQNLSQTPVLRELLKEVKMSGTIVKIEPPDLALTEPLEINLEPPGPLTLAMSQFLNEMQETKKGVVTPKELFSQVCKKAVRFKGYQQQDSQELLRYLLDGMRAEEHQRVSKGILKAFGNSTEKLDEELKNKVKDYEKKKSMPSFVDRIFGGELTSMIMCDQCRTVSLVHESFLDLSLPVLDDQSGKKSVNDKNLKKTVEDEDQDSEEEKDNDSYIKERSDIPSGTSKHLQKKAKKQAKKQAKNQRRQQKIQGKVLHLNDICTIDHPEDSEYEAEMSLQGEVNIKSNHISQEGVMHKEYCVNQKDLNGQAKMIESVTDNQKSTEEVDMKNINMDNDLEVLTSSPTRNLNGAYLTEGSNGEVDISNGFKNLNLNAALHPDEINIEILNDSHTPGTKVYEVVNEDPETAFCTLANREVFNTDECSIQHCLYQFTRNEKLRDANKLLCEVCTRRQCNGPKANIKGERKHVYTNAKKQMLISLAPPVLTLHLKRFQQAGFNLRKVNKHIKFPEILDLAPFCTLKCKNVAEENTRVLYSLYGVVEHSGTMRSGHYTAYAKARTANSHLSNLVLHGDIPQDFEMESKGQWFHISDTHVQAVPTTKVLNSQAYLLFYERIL
Method in brief: as §1

Measured: log2 ratio of Biotin-Ahx-Ub-VS probe labelling

O=C(CCl)N1CCc2[nH]c3ccccc3c2C1
active: [2] -1.05 | [5] -1.24 | [9] -1.46
inactive: [1] -0.206 | [3] -0.175 | [4] -0.319 | [6] -0.675 | [7] -0.893 | [8] -0.119 | [10] 0.191
